Results: PubChem BioAssay (EPA / NIEHS)
The source made the active and inactive calls. How the source made its calls: active means hit-call score of the fitted dose curve at least 0.9, where 1 is the maximum; inactive means score below 0.9.

Each compound was assayed on Cytochrome P450 (CYP1A2), CYP1A2 (gene 1544) (assay: LTEA_HepaRG_CYP1A2: Life Technologies and Expression Analysis (LTEA) Assay for Cytochrome P450 (CYP1A2) using HepaRG (AID 2283479;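 on AC50: TaqMan qRT-PCR transcript level normalized to ACTB GAPDH and POLR2A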)). Conditions: mRNA level, 48 h; actives raise or lower the signal.
Description: LTEA_HepaRG is a cell based, multiplexed-readout assay that uses HepaRG, a human liver cell line, with measurements taken at 48 hours after chemical dosing on a 96-well plate.LTEA_HepaRG_CYP1A2 is one of 102 assay component(s) measured in the LTEA HepaRG cell culture assay. It is a marker of NR mediated metabolism.Data from the assay component LTEA_HepaRG_CYP1A2 was analyzed into 1 endpoint. This assay endpoint, LTEA_HepaRG_CYP1A2, was analyzed with bidirectional fitting relative to DMSO as the negative control and baseline of activity. Using a type of inducible reporter, measures of mRNA induction for gain or loss-of-signal activity can be used to understand regulation of transcription factor activity. To generalize the intended target to other relatable targets, this assay endpoint is annotated to the cyp intended target family, where the subfamily is xenobiotic metabolism.
A total of 1060 chemcials from the ToxCast library were tested in eight-point concentration-response experiments. Cell culture and cytotoxicity assays were conducted at Thermo Fisher Scientific's Custom Services facility (Madison, WI). A single lot of human HepaRG cells (Thermo Fisher Scientific, Frederick, MD) was used for the cell culture experiments. 96-well format collagen type I coated plates of human HepaRG cells were prepared using established methods. Briefly, cryopreserved HepaRG cells were thawed, plated at a density of approximately 100,000 cells/well in HepaRG Thaw, Plate, and General Purpose media (HPRG770, Thermo Fisher Scientific), and incubated for 48 hours. 0.5% DMSO was selected as vehicle control to balance the requisite need of DMSO in HepaRG cultures to maintain differentiation (for example, baseline metabolism, proportions of hepatocytes vs. cholangiocytes), while enabling further hepatic receptor pathway activation (for example, PXR and CAR) in response to chemical exposure. 48 hours after plating, the culture medium was replaced with HepaRG Serum-Free Incudtion Media. Cells were exposed to each test chemical in duplicate and maintained in CO2 incubators for another 48 hours. Chemical plates were thawed to room temperature and 200x concentrations of treatment groups were prepared. 8-point conentration-reponse curves were made with the highest exposure at 100 uM, followed by half-log dilutions, all in 0.5% DMSO. Each test plate contained variouse controls, induction positive controls (1mM phenobarbital), cytotoxicity positive controls ([…] aflatoxin B1), vehicle controls (0.5% DMSO), and total lysis controls (0.5% DMSO). Cell morphology images were taken using an Essen IncuCyte FLR automated microscope, with six 96-well plates imaged in about 24 minutes. Images were captured and exported and JPEG files. Spent culture media was transfered to black-well plates for the LDH assay, and remaining media was sorted at -80 C for later use. Cells were treated with RLT buffer and frozen until shipped for gene expression analysis. Total RNA was isolated from the cell suspension in 75 uL of Buffer RLT (Qiagen, Germantown, MD 20874) by Quintiles/Expression Analysis (Durham, NC) using a custom isolation procedure. Total RNA from each plate well was transferred to a preamplification plate. Fluidigm's 96.96 Dynamic ArrayTM (Fluidigm, Amsterdam, the Netherlands) technology was used for gene expression analyses by quantitative reverse transcription polymerase chain reaction (qRT-PCR, performed by Quintiles/Expression Analysis, Durham, NC)89. Standard TaqManTM Assays (Applied Biosystems/ThermoFisher Scientific, Foster City, CA) were used to assess the expression of 93 genes selected based on their selectivity and sensitivity to important hepatic receptors known to be modulated by environmental chemicals; importance in human hepatocyte functionality; and hepatotoxicity. […]
With `O=C1OC(c2ccc(O)cc2)(c2ccc(O)cc2)c2ccccc21` the AC50 was 72.4 µM (active). With `CCC(C)N(C)C(=O)c1cc2ccccc2c(-c2ccccc2Cl)n1` (stereo not given) the AC50 was 50.5 µM (active). With `C#CC(O)C(CC)CCCC` (stereo not given) the outcome was “inactive”. `S=c1[nH]c2ccccc2s1` was tested, and the AC50 was 10.7 µM (active). With `C/C=C/C=C/C(=O)O` the outcome was “inactive”. In the case of `Cc1cc(SC2=C(O)C[C@@](CCc3ccc(N)cc3)(C(C)C)OC2=O)c(C(C)(C)C)cc1CO`, the AC50 is reported as 0.572 µM (active). `CCCCCCC(C=O)=Cc1ccccc1` was tested, and the outcome was “inactive”. For `CC(=O)CC(c1ccccc1)c1c(O)c2ccccc2oc1=O` (stereo not given), the outcome was “inactive”. For `COc1ccc(C(=O)Nc2nc3ccccc3c(NCc3ccccc3)c2C#N)cc1`, the AC50 was 3 µM (active). For `C=CCc1ccc(OC)c(OC)c1`, the outcome was “inactive”. For `CC(C)OC(=O)C(C)(C)Oc1ccc(C(=O)c2ccc(Cl)cc2)cc1`, the AC50 was 28.1 µM (active). `CC(=O)S[C@H](C(=O)N[C@H]1Cc2ccccc2[C@H]2CCC[C@@H](C(=O)O)N2C1=O)C(C)C` was tested, and the outcome was “inactive”. With `NCCOCCOCCN` the outcome was “inactive”. For `O=C(N[C@@H](c1ccccc1)[C@@H]1CCCCN1)c1cccc(C(F)(F)F)c1Cl`, the outcome was “inactive”. For `NC=O`, the outcome was “inactive”. In the case of `CN(C)C(=O)NC1(c2ccccc2)CCN(CC[C@@]2(c3ccc(F)c(F)c3)CN(C(=O)c3ccccc3)CCO2)CC1`, the AC50 is reported as 47 µM (active). With `OCC(O)CO` the outcome was “inactive”. In the case of `OCC(CO)n1cnc(-c2ccc(F)cc2)c1-c1ccnc(Oc2ccccc2)n1`, the outcome is reported as “inactive”. In the case of `CC1=C(C)S(=O)(=O)CCS1(=O)=O`, the AC50 is reported as 9.92 µM (active). `CN(C)C(=O)NC1(c2ccccc2)CCN(CCC[C@]2(c3ccc(Cl)c(Cl)c3)CCCN(C(=O)c3ccccc3)C2)CC1` was tested, and the outcome was “inactive”. `CCCCCCCCCCCCCCCCO` was tested, and the outcome was “inactive”. In the case of `O=C1O[C@H]([C@H](O)CO)C(O)=C1O`, the outcome is reported as “inactive”. For `CCCCC(CC)CO` (stereo not given), the AC50 was 50 µM (active). In the case of `C=CCCCCCCCCCCCC`, the AC50 is reported as 50 µM (active). For `O=C(O)CN(CC(=O)O)CC(=O)O`, the AC50 was 45.8 µM (active). `COc1ccc(OC(F)(F)F)cc1CN[C@H]1CCCN[C@H]1c1ccccc1` was tested, and the AC50 was 15.8 µM (active). For `CC(=O)O`, the outcome was “inactive”. In the case of `CC(C)(C)c1ccccc1`, the outcome is reported as “inactive”. With `O=C(O)c1[nH]n(-c2ccc(S(=O)(=O)O)cc2)c(=O)c1N=Nc1ccc(S(=O)(=O)O)cc1` the AC50 was 14.8 µM (active). In the case of `O=C(NS(=O)(=O)/C=C/c1cccs1)c1ccc(F)cc1Br`, the outcome is reported as “inactive”. In the case of `CC(C)c1cccc(C(C)C)c1NC(=O)NS(=O)(=O)c1cc(C(C)(C)O)co1`, the outcome is reported as “inactive”. With `COC(=O)CCC(=O)OC` the outcome was “inactive”. In the case of `Cc1c(C)c2c(c(C)c1O)CCC(C)(COc1ccc(CC3SC(=O)NC3=O)cc1)O2` (stereo not given), the AC50 is reported as 15.8 µM (active). `CCCC[C@H]1CN(CC2CCOCC2)C(=O)OC12CCN(C1(C)CCN(C(=O)c3c(C)ncnc3C)CC1)CC2` was tested, and the outcome was “inactive”. `NC1CCCCC1` was tested, and the outcome was “inactive”. `Nc1nc(=S)c2[nH]cnc2[nH]1` was tested, and the AC50 was 3.04 µM (active). For `CC(C)COC(=O)CCCCC(=O)OCC(C)C`, the outcome was “inactive”. With `c1ccc2occc2c1` the outcome was “inactive”. `CN(C)CCCN(C)CCCN(C)C` was tested, and the outcome was “inactive”. In the case of `CCCCOC(=O)CCCCC(=O)OCCCC`, the AC50 is reported as 50 µM (active).
